The campaign covered roughly 360,000 compounds. About 25,000 (6.9%) were called active. A call without a number means that no potency is given here. Inconclusive results (about 9%) are left out. This is one part of a sample in which actives are shown more often than they occur. Calls follow the shape of the dose curve; as a rule, active = well fitted inhibition curve with a large enough effect; inconclusive = small, poorly fitted or top-dose-only effect; inactive = flat fitted curve, though single readings scatter.
Biological target: Luciferin 4-monooxygenase (Photinus pyralis) (UniProt P08659)
Sequence (P08659 whole entry, looked up): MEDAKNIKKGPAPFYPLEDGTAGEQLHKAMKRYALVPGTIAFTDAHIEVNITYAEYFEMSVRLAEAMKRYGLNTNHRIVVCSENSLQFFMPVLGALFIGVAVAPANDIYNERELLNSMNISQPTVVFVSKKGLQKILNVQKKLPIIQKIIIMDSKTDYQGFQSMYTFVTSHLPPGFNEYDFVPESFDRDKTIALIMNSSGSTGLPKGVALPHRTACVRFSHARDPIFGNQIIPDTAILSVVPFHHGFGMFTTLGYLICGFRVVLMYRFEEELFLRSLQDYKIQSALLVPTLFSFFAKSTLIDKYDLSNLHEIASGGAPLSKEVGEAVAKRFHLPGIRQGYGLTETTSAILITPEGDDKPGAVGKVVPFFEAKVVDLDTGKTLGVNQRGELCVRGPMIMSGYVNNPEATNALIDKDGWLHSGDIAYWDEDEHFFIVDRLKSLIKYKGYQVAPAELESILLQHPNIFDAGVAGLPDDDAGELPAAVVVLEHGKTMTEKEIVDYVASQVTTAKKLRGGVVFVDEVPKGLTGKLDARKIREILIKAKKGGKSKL
Test: qHTS profiling assay for firefly luciferase inhibitor/activator using purifed enzyme and Km concentrations of substrates (counterscreen for miR-21 project); also: nearly all actives have a fitted effect of over 55% in size
Settings: purified FLuc, luminescence inhibition; series mostly up to 57.5 µM
Outline: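 Biochemical qHTS of compounds, final roughly 60 µM downward over six points, against 10 nM purified firefly luciferase using Km concentrations of substrates (10 uM D-luciferin, 10 uM ATP) in Tris acetate pH 7.5 buffer; luminescence output.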
Potency is read from the fitted curve at half-maximal effect.

Compound | Potency
O=C(NNC(=O)c1ccc(Cl)cc1Cl)c1cccs1 | 12 µM (active)
CCOc1ccc2oc(=O)cc(CN3CCN(C(=O)c4ccc(F)cc4)CC3)c2c1 | inactive
CCOc1ccc(N(CC)C(=O)c2noc3c2COc2ccc(C)cc2-3)cc1 | inactive
COc1ccccc1CNC(=O)c1cc(=O)c2ccccc2o1 | inactive
COC(=O)c1ccc(C)c(NC(=O)C2CC(=O)N(C3CCCC(C)C3C)C2)c1 (stereo not drawn) | inactive
COc1ccc(NC(=O)c2cnc(NS(=O)(=O)c3ccccc3)nc2)cc1 | inactive
COc1cc2nc(Cl)nc(NCCO)c2cc1OC | inactive
Cc1cccc(N(C(=O)c2ccc(CN3CCOCC3)o2)C(C(=O)NC2CCCCC2)c2ccc(F)cc2)c1 (stereo not drawn) | inactive
O=C(CCNC(=O)c1ccc(Br)cc1)NCC(c1ccco1)N1CCCCC1 (stereo not drawn) | inactive
S=C(NCCc1ccccc1)NCc1ccccc1Cl | inactive
COc1ccc(N2C(=O)CCC(C(=O)Nc3ccccn3)C2c2ccc(OC)c(OC)c2)cc1 (stereo not drawn) | inactive
CCOC(=O)c1sc(NC(=O)c2ccncc2)nc1C | 19 µM (active)
CCOc1ccc(-n2c(SCC(=O)NCc3ccccc3)nc3n[nH]c(C)c3c2=N)cc1 | inactive
COc1cccc(NC(=O)CSc2nnc(-c3cccnc3)o2)c1 | inactive
COc1cc(C(=O)N2CCC(c3ccncc3)CC2)cc(OC)c1OC | inactive
COc1cc2ccccc2cc1C(=O)Nc1ccc(S(=O)(=O)Nc2cc(C)on2)cc1 | inactive
CCOc1ccc(C(=O)N2CCN(CCc3ccccn3)CC2)cc1 | inactive
Cc1cc2oc(C(=O)N(Cc3ccc(Cl)cc3)Cc3ccco3)c(C)c2cc1Cl | inactive
Cc1cc(C(=O)CCl)c(C)n1CC1COc2ccccc2O1 (stereo not drawn) | inactive
CCCNC(=O)C1CCN(c2nc3ccc(C)cc3[nH]2)CC1 | inactive
CCOc1ccc(NC(=O)CN(C)C(=O)CCSc2ccc(F)cc2)cc1OCC | inactive
O=C(O)c1ccc(/C=N/NC(=S)NCc2ccccc2)cc1 | inactive
Cc1ccc(C)c(N2CCN(Cc3nnc(-c4ccccc4)o3)CC2)c1 | inactive
CCOC(=O)C1CN(S(=O)(=O)c2ccc(F)cc2)C1 | inactive
CN(C)c1ccc(C(CNS(=O)(=O)c2cc(F)ccc2F)N2CCOCC2)cc1 (stereo not drawn) | inactive
CNc1nc(Nc2ccc(C)c(Cl)c2)nc(N)c1[N+](=O)[O-] | 4.78 µM (active)

Compound | Potency
O=C(NCCc1ccc(F)cc1)c1n[nH]c2ccccc12 | 16.9 µM (active)
O=C(CSc1nc2ncccc2[nH]1)Nc1ccc2c(c1)OCCO2 | 15.1 µM (active)
CCCn1c(=N)n(CC(O)COc2ccccc2OC)c2ccccc21 (stereo not drawn) | inactive
CCCN(CC1CC1)C(=S)NC(=O)c1ccccc1Br | inactive
CCc1ccc(NC(=O)CCCc2nnc3n(CCCOC)c(=O)c4sccc4n23)cc1 | inactive
Cc1ccc(-c2cn3cc([N+](=O)[O-])ccc3n2)cc1 | 0.757 µM (active)
Cc1ccc2occ(/C=N/NC(=O)c3ccccc3C)c(=O)c2c1 | inactive
Cc1ccnc(NC(=O)c2ccoc2C)c1 | 16.9 µM (active)
CCOc1ccc(NC(=O)COC(=O)C2CCC(=O)N2)c([N+](=O)[O-])c1 (stereo not drawn) | inactive
NS(=O)(=O)c1ccc2nc(NC(=O)C3=COCCO3)sc2c1 | 12 µM (active)
O=C(c1cc(-c2ccc(F)cc2)on1)N1CCN(c2ccc(F)cc2)CC1 | inactive
CC(C)(C)c1ccc(/C=C2\Oc3c(ccc(O)c3CN3CCN(CCO)CC3)C2=O)cc1 | inactive
O=C(CSc1nccn1C1CCCC1)Nc1cc(C(F)(F)F)ccc1Cl | inactive
COC(=O)C1=C(C)NC(=S)NC1c1ccc(OCC(=O)N2CC(C)OC(C)C2)c(OC)c1 (stereo not drawn) | inactive
CC(=O)c1cccc(NC(=S)N2CCCC2)c1 | inactive
CC1(C)Cc2c(sc(NC(=O)C(=O)N3CCOCC3)c2C#N)CO1 | inactive
COC(=O)[C@@H]1C[C@H]2CC[C@H](O)C[C@H]2N1Cc1ccc(N2CCN(C)CC2)cc1 | inactive
Cc1ccn2c(=O)c(NC(=O)c3cccc4ccccc34)c(C)nc2c1 | inactive
Cc1cc(Cl)c2oc(C(=O)N3CCC(O)(c4ccccc4)CC3)c(C)c2c1 | inactive
O=C1CC2(CCN(C(=O)COc3ccc(F)cc3)CC2)Oc2ccccc21 | inactive
COc1ccccc1CNC(=O)CCn1c(=O)c2ccccc2n(CC(=O)Nc2cccc(Cl)c2)c1=O | inactive
C/C(=N\Nc1ncc(Cl)cc1Cl)c1ccc(S(=O)(=O)NCc2ccco2)cc1 | 16.9 µM (active)
Cc1ccccc1N1CC(c2nc3ccccc3[nH]2)CC1=O (stereo not drawn) | inactive
COc1ccc(Cl)cc1C(=O)NNC(=S)NC1CCCC1 | inactive
Cc1cccc(NC(=O)c2cc3c(C)nn(-c4ccccc4)c3s2)c1 | inactive
O=C(Cn1c(=O)n(-c2ccc(F)cc2)c(=O)c2sccc21)Nc1cccc(C(F)(F)F)c1 | inactive

Compound | Potency
COc1ccc(NS(=O)(=O)c2ccc(Oc3c(C#N)cccc3C#N)cc2)cc1 | inactive
CN(Cc1nc2ccc(F)cc2[nH]1)Cc1nc(CC2CC2)no1 | inactive
COc1cc(CN(CC2CCCO2)C(=O)c2ccccc2F)cc(OC)c1OC (stereo not drawn) | inactive
O=C(O)CS/C(=C\c1ccc(F)cc1)c1nc2ccccc2s1 | 23.9 µM (active)
CCOC(=O)C1CCN(c2csc3ccc(C)cc3c2=O)CC1 | 7.57 µM (active)
C=CCNc1cnn(-c2ccc(C)cc2)c(=O)c1Cl | 15.1 µM (active)
Cn1c(=O)sc2cc(NS(=O)(=O)c3ccc(C(C)(C)C)cc3)ccc21 | inactive
COc1ccc(-c2ccc(=O)n(CC(=O)Nc3ccc(Br)cc3F)n2)cc1 | inactive
C=CCn1c(=O)c(C(=O)NCc2ccc3c(c2)OCO3)c(O)c2ccccc21 | inactive
CCCn1c(=O)c(C(=O)Nc2cc(C)ccn2)c(O)c2ccccc21 | inactive
Cc1cc(NS(=O)(=O)c2ccc(NC(=O)c3ccccc3C)cc2)nc(C)n1 | inactive
CSc1ccccc1OCc1cc(C(=O)N2C[C@H]3CC[C@H]2C3)no1 | 10.7 µM (active)
Cc1ccc2nc(COc3cccc(NC(=O)Nc4ccc(C)c(Cl)c4)c3)cc(=O)n2c1 | inactive
COc1ccc(S(=O)(=O)N2CCN(CC(=O)N3c4ccccc4CC3C)CC2)cc1OC (stereo not drawn) | inactive
CC(C)Cc1cc(C(=O)NCCc2ccccc2)no1 | 10.7 µM (active)
Cc1ccsc1C(=O)OCC(=O)c1cc2ccccc2o1 | 5.36 µM (active)
CCC(=O)N1N=C(c2ccc(OC)cc2)CC1c1cn(-c2ccccc2)nc1-c1cccs1 (stereo not drawn) | inactive
CC(C)c1ccc(NC(=O)Cn2c3ncccc3c(=O)n2-c2ccccc2)cc1 | inactive
COc1ccc(C(=O)CCC(=O)Nc2ccc(Cl)cc2)cc1 | inactive
CC(Oc1ccccc1F)C(=O)NN (stereo not drawn) | inactive
Cc1ccc(C(=O)Nc2ccc(OCc3cc(=O)n4c5c(sc4n3)CCCC5)cc2)cc1 | inactive
Cc1cc(=O)oc(C)c1C(=O)NC1CC(C)(C)NC(C)(C)C1 | inactive
CCOc1cc(/C=C2\SC(N3CCCCC3)=NC2=O)ccc1O | 10.7 µM (active)
O=C(O)/C=C/c1cn(-c2ccccc2)nc1-c1cccs1 | 21.3 µM (active)
O=C(CCOc1ccccc1)N(Cc1cccnc1)c1nc2ccc(Cl)cc2s1 | inactive
CC(=O)NCC(=O)N(Cc1ccco1)C1(C(=O)NC2CCCC2)CCCCC1 | inactive

Compound | Potency
N#C/C(=C1/CCCN1)c1ccccn1 | inactive
CC(C)(C)OC(=O)N1CCC(c2c(C(=O)NCCc3ccsc3)cnn2-c2ccc(F)cc2F)CC1 | inactive
CN(Cc1nc(-c2cnccn2)no1)Cc1n[nH]c2c1CCCCC2 | inactive
Cc1ccc(CN2CCC(CNC(=O)c3cnn(-c4ccccc4Cl)c3C3CCN(C(=O)OC(C)(C)C)CC3)CC2)cc1 | inactive
CN(CC(=O)NNC(=O)CNC(=O)c1ccccc1Cl)S(=O)(=O)c1ccc(Cl)cc1 | inactive
CC(C)CCNC(=O)Cn1c(=O)oc2cc(S(=O)(=O)N3CC(C)CC(C)C3)ccc21 (stereo not drawn) | inactive
Cc1oc(C)c2c(=O)cc(-c3ccc4c(c3)OCO4)cc(OC(=O)c3ccc(Cl)cc3)c12 | inactive
CCOc1ncccc1C(=O)Nc1ccc(S(=O)(=O)Nc2nc(C)cc(C)n2)cc1 | inactive
Cc1cccc(N(C(=O)c2sc(C)nc2C)C(C(=O)NCC2CCCO2)c2ccccc2)c1 (stereo not drawn) | inactive
S=C(NCc1ccco1)Nc1ccc2c(c1)OCCO2 | 15.1 µM (active)
Cc1ccc(OC(=O)c2ccccc2C(=O)OCC(F)(F)C(F)F)cc1 | inactive
Cc1cc2ncn(CCCCOc3ccccc3)c2cc1C | inactive
COc1cccc(/C=C/C(=O)Nc2ccc3c(c2)OCCO3)c1 | 0.757 µM (active)
CCOC(=O)/C(C#N)=C/c1ccc(OCC(=O)Nc2ccccc2)c(OC)c1 | inactive
CCc1noc(C)c1C(=O)Nc1nc2ccc(OC)cc2s1 | 5.36 µM (active)
Cc1ccc(NC(=O)NC(C)c2c(-n3cccc3)sc(C)c2C)c(C)c1 (stereo not drawn) | inactive
O=C(CSc1ccc(-c2ccco2)nn1)Nc1cccc(F)c1 | 12 µM (active)
O=C(Nc1ccccc1Cl)N1CCC(CN2CCCCC2)CC1 | inactive
CC(C)(C)c1ccc(OC2=CS(=O)(=O)c3ccccc32)cc1 | 15.1 µM (active)
CCOC(=O)c1c(CNCc2ccccc2F)c2sc(C)cc2n1C | inactive
COC(=O)C1=C(C)NC(=O)/C1=C/c1ccc(CNS(=O)(=O)c2ccc(C)cc2)o1 | inactive
Cc1cc(/C=C(/C#N)C(=O)Nc2ccc(Cl)cc2)c(C)n1-c1cccnc1 | inactive
Cc1cc(S(=O)(=O)N2CCOCC2)ccc1OCC(=O)N1CCOCC1 | inactive
COC(=O)c1cnn(-c2ccc(C(=O)Nc3ccc(OC(F)(F)F)cc3)cc2)c1N | inactive
O=C(Nc1ccc(CN2CCOCC2)cc1)c1cc(Cl)ccc1Cl | inactive

Source: PubChem BioAssay AID588342 (National Center for Advancing Translational Sciences (NCATS), 2011)
